A number with no mark means an inactive call. The call rests on the fitted dose curve; in most records, active means well fitted curve in the direction sought with a large enough effect; inactive means no such curve, though single readings can be large or run the other way.
Target: Pyruvate kinase PKLR (Homo sapiens) (UniProt P30613)
Assay: qHTS for Activators of Human Muscle Isoform Pyruvate Kinase: Extended Characterization against Liver Pyruvate Kinase
Details: purified hPK-L, ATP via Kinase-Glo luminescence, 1 h; series mostly up to 57.3 µM; activity change, positive = activation: at the top concentration
Description: Human pyruvate kinase liver (hPK-L) enzyme was supplied as a highly purified (>95% pure) preparation from Harvard Medical School and assayed for its ability to generate ATP from ADP using phosphoenolpyruvate (PEP) as a substrate. ATP generation was detected in a coupled reaction by luciferase-mediated luminescence, an ATP-dependent process. Pyruvate kinase substrates, PEP and ADP, were present in the assay at Km and approximately 10-fold below Km respectively. The enzyme was assayed at an intermediate level of activity to screen for both inhibitors and activators. NIH Chemical Genomics Center [NCGC] NIH Molecular Libraries Probe Centers Network [MLPCN] MLPCN Grant: MH085679 Assay Submitter (PI): Matthew G. Vander Heiden, Harvard Medical School
Three uL of substrate mix (at r.t.) in assay buffer (50 mM Imidazole pH7.2, 50 mM KCl, 7 mM MgCl2, 0.01% Tween 20, 0.05% BSA) was dispensed into white solid bottom 1,536 well microtiter plates so that the final concentrations of substrates in the assay were 0.1 mM ADP and 0.5 mM PEP. 23 nL of compound were delivered by a pin tool and 1 uL of enzyme mix (final concentration of 0.1 nM) in assay buffer (4 degree Celsius) was added. Plates were incubated at room temperature for 1 hour. Two uL of detection mix (Kinase-Glo, Promega; at 4 degree Celsius protected from light) was added and luminescence read by a ViewLux (Perkin Elmer) at 1 second exposure/plate. Data were normalized to the uninhibited (row 31). Additionally, a no enzyme and 5-fold enzyme control was dispensed in row 32, split equally between the two conditions.

Pyruvate kinase PKLR (Homo sapiens), sequence (P30613 whole entry, looked up, canonical isoform): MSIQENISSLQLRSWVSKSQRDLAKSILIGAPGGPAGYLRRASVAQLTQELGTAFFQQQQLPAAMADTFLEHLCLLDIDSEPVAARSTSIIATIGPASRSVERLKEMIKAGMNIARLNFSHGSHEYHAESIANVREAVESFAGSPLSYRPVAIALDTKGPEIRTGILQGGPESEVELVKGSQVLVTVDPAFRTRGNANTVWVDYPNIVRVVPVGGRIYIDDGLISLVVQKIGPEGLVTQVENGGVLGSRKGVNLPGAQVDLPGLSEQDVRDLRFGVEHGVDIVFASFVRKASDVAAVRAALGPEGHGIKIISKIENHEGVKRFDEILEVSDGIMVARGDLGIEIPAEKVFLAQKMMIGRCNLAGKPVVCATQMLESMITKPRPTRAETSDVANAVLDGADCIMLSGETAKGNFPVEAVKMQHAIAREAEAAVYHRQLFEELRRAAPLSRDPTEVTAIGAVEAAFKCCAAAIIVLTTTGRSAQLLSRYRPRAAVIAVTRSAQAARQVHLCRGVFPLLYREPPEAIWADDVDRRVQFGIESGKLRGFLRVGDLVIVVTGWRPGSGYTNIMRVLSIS

| SMILES | activity change, positive = activation |
| --- | --- |
| Cc1cc2c(s1)c1cnn(Cc3cc(F)ccc3F)c(=O)c1n2C | 5.89% |
| COc1cccc(Cn2ncc3c4sc(S(C)=O)cc4n(C)c3c2=O)c1 (stereo not given) | 5.38% |
| Cc1cc2c(s1)c1cnn(Cc3c(Cl)ccc(C)c3F)c(=O)c1n2C | 13.2% |
| Cc1cc2c(s1)c1cnn(Cc3ccc(F)cc3F)c(=O)c1n2C | 5.82% |
| Cc1cc2c(s1)c1cnn(Cc3cc(F)c(F)cc3F)c(=O)c1n2C | 5.78% |

Reference: PubChem BioAssay AID602379 (National Center for Advancing Translational Sciences (NCATS), 2012)
